Measurements as given in PubChem BioAssay AID1159580 (chemical genetic matrix, 2015).
Among all 5,500 compounds or so, about 2,000 (36%) were called active. Not shown: some 18% with an inconclusive outcome. This is one part of the list. A number with no mark means an inactive call. Cut-off read from the data, not from the text of the source: active = normalized growth mostly below about 0.91 (no sharp cut-off); inconclusive = no clear call, values can overlap the other calls; inactive = mostly above about 0.92.

Assay: chemical genetic growth profiling, strain panel (AID 1159580);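 note: tested at 20 µM; growth read once vehicle control cultures reached saturation at 30 °C; 1 = growth at the plate median or of vehicle wells; lower values mean less growth of the strain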
Conditions: S. cerevisiae deletion strains, growth OD
[1] = locus YAR019C, strain CDC15, active compounds read low
[2] = locus YBL105C, strain PKC1, active compounds read low
[3] = locus YBR135W, strain CKS1, active compounds read low
[4] = locus YBR136W, strain MEC1, active compounds read low
[5] = locus YBR160W, strain CDC28, active compounds read low
[6] = locus YDL017W, strain CDC7, active compounds read low
[7] = locus YDL028C, strain MPS1, active compounds read low
[8] = locus YDL101C, strain DUN1, active compounds read low
[9] = locus YDL108W, strain KIN28, active compounds read low
[10] = locus YDL132W, strain cdc53, active compounds read low
[11] = locus YDL214C, strain PRR2, active compounds read low
[12] = locus YDR052C, strain DBF4, active compounds read low
[13] = locus YDR054C, strain cdc34, active compounds read low
[14] = locus YDR226W, strain ADK1, active compounds read low
[15] = locus YDR477W, strain SNF1, active compounds read low
[16] = locus YER123W, strain YCK3, active compounds read low
[17] = locus YER133W, strain GLC7, active compounds read low
[18] = locus YFL009W, strain cdc4, active compounds read low
[19] = locus YFL029C, strain CAK1, active compounds read low
[20] = locus YFR003C, strain YPI1, active compounds read low
[21] = locus YFR019W, strain FAB1, active compounds read low
[22] = locus YFR028C, strain CDC14, active compounds read low
[23] = locus YGR040W, strain KSS1, active compounds read low
[24] = locus YGR052W, strain FMP48, active compounds read low
[25] = locus YGR092W, strain DBF2, active compounds read low
[26] = locus YHR030C, strain SLT2, active compounds read low
[27] = locus YHR079C, strain IRE1, active compounds read low
[28] = locus YHR082C, strain KSP1, active compounds read low
[29] = locus YHR205W, strain SCH9, active compounds read low
[30] = locus YIL147C, strain SLN1, active compounds read low
[31] = locus YJL095W, strain BCK1, active compounds read low
[32] = locus YJL128C, strain PBS2, active compounds read low
[33] = locus YJL157C, strain FAR1, active compounds read low
[34] = locus YJR016C, strain ILV3, active compounds read low
[35] = locus YJR066W, strain TOR1 (second series), active compounds read low
[36] = locus YJR066W, strain TOR1, active compounds read low
[37] = locus YKL048C, strain ELM1, active compounds read low
[38] = locus YKL067W, strain YNK1, active compounds read low
[39] = locus YKL101W, strain HSL1, active compounds read low
[40] = locus YKL193C, strain SDS22, active compounds read low
[41] = locus YKL203C, strain TOR2, active compounds read low
[42] = locus YLR113W, strain HOG1, active compounds read low
[43] = locus YLR133W, strain CKI1, active compounds read low
[44] = locus YLR403W, strain SFP1, active compounds read low
[45] = locus YML070W, strain DAK1, active compounds read low
[46] = locus YMR001C, strain CDC5, active compounds read low
[47] = locus YMR205C, strain PFK2 (second series), active compounds read low
[48] = locus YMR277W, strain FCP1, active compounds read low
[49] = locus YNL006W, strain LST8, active compounds read low
[50] = locus YNL020C, strain ARK1, active compounds read low
[51] = locus YNL161W, strain CBK1, active compounds read low
[52] = locus YNL183C, strain NPR1, active compounds read low
[53] = locus YNL207W, strain RIO2, active compounds read low
[54] = locus YNL222W, strain SSU72, active compounds read low
[55] = locus YNL307C, strain MCK1 (second series), active compounds read low
[56] = locus YOL078W, strain AVO1, active compounds read low
[57] = locus YOL136C, strain PFK27, active compounds read low
[58] = locus YOR061W, strain CKA2, active compounds read low
[59] = locus YOR119C, strain RIO1, active compounds read low
[60] = locus YOR231W, strain MKK1, active compounds read low
[61] = locus YOR329C, strain SCD5, active compounds read low
[62] = locus YPL031C, strain PHO85, active compounds read low
[63] = locus YPL153C, strain RAD53, active compounds read low
[64] = locus YPL204W, strain HRR25, active compounds read low
[65] = locus YPL209C, strain IPL1, active compounds read low
[66] = locus YPL256C, strain CLN2, active compounds read low
[67] = locus YPR025C, strain CCL1, active compounds read low
[68] = locus YPR106W, strain ISR1, active compounds read low
[69] = locus YPR111W, strain DBF20, active compounds read low
[70] = strain NNK1, active compounds read low
[71] = strain TSCII, active compounds read low

For `FC(F)(F)Sc1ccc(OCc2n[nH]c(=S)n2-c2ccccc2)cc1`, the normalized growth [1] was 0.989, the normalized growth [2] was 0.983 and the normalized growth [3] was 0.988. It also gave a normalized growth [4] of 0.983, a normalized growth [5] of 0.988 and a normalized growth [6] of 0.987. The normalized growth [7] was 0.986, the normalized growth [8] was 0.981 and the normalized growth [9] was 0.987. For the same compound, the normalized growth [10] was 0.993, the normalized growth [11] was 0.945 and the normalized growth [12] was 0.989. For the same compound, the normalized growth [13] was 0.978, the normalized growth [14] was 0.981 and the normalized growth [15] was 0.943. The normalized growth [16] was 0.873, the normalized growth [17] was 0.911 and the normalized growth [18] was 0.983. For the same compound, the normalized growth [19] was 0.989, the normalized growth [20] was 0.988 and the normalized growth [21] was 0.936. For the same compound, the normalized growth [22] was 0.993, the normalized growth [23] was 0.949 and the normalized growth [24] was 0.939. For the same compound, the normalized growth [25] was 0.874, the normalized growth [26] was 0.814 (active) and the normalized growth [27] was 0.896. The normalized growth [28] was 0.963, the normalized growth [29] was 0.957 and the normalized growth [30] was 0.984. It also gave a normalized growth [31] of 0.917, a normalized growth [32] of 0.94 and a normalized growth [33] of 0.92. For the same compound, the normalized growth [34] was 0.984, the normalized growth [35] was 0.906 and the normalized growth [36] was 0.945. It also gave a normalized growth [37] of 0.953, a normalized growth [38] of 0.934 and a normalized growth [39] of 0.891. For the same compound, the normalized growth [40] was 0.994, the normalized growth [41] was 0.961 and the normalized growth [42] was 0.82 (active). For the same compound, the normalized growth [43] was 0.938, the normalized growth [44] was 0.954 and the normalized growth [45] was 0.92. For the same compound, the normalized growth [46] was 0.991, the normalized growth [47] was 0.946 and the normalized growth [48] was 0.992. It also gave a normalized growth [49] of 0.986, a normalized growth [50] of 0.904 and a normalized growth [51] of 0.986. The normalized growth [52] was 0.879, the normalized growth [53] was 0.985 and the normalized growth [54] was 0.99. The normalized growth [55] was 0.91, the normalized growth [56] was 0.996 and the normalized growth [57] was 0.931. For the same compound, the normalized growth [58] was 0.971, the normalized growth [59] was 1 and the normalized growth [60] was 0.907. The normalized growth [61] was 0.985, the normalized growth [62] was 0.909 and the normalized growth [63] was 0.916. For the same compound, the normalized growth [64] was 0.893, the normalized growth [65] was 0.984 and the normalized growth [66] was 0.82 (active). It also gave a normalized growth [67] of 0.989, a normalized growth [68] of 0.979 and a normalized growth [69] of 0.959. It also gave a normalized growth [70] of 0.977 and a normalized growth [71] of 0.983.
Work on `FC(F)(F)Oc1ccc(OCc2n[nH]c(=S)n2-c2ccc(Cl)cc2)cc1` yielded a normalized growth [1] of 0.984, a normalized growth [2] of 0.986 and a normalized growth [3] of 0.989. It also gave a normalized growth [4] of 0.996, a normalized growth [5] of 0.991 and a normalized growth [6] of 0.995. The normalized growth [7] was 0.99, the normalized growth [8] was 0.983 and the normalized growth [9] was 0.987. For the same compound, the normalized growth [10] was 0.981, the normalized growth [11] was 1 and the normalized growth [12] was 0.987. The normalized growth [13] was 0.989, the normalized growth [14] was 0.98 and the normalized growth [15] was 0.994. It also gave a normalized growth [16] of 0.889, a normalized growth [17] of 1 and a normalized growth [18] of 0.988. The normalized growth [19] was 0.985, the normalized growth [20] was 0.987 and the normalized growth [21] was 0.988. The normalized growth [22] was 0.989, the normalized growth [23] was 1.01 and the normalized growth [24] was 1.1. For the same compound, the normalized growth [25] was 0.944, the normalized growth [26] was 0.967 and the normalized growth [27] was 1.07. The normalized growth [28] was 1.05, the normalized growth [29] was 1.01 and the normalized growth [30] was 0.988. For the same compound, the normalized growth [31] was 1.15, the normalized growth [32] was 0.956 and the normalized growth [33] was 1. The normalized growth [34] was 0.996, the normalized growth [35] was 0.986 and the normalized growth [36] was 1.13. It also gave a normalized growth [37] of 0.965, a normalized growth [38] of 1.02 and a normalized growth [39] of 0.986. It also gave a normalized growth [40] of 0.982, a normalized growth [41] of 1.05 and a normalized growth [42] of 1.07. It also gave a normalized growth [43] of 1, a normalized growth [44] of 1 and a normalized growth [45] of 1.01. The normalized growth [46] was 0.983, the normalized growth [47] was 1.01 and the normalized growth [48] was 0.99. The normalized growth [49] was 0.986, the normalized growth [50] was 0.994 and the normalized growth [51] was 0.989. The normalized growth [52] was 1.12, the normalized growth [53] was 0.99 and the normalized growth [54] was 0.985. The normalized growth [55] was 0.999, the normalized growth [56] was 0.986 and the normalized growth [57] was 0.994. It also gave a normalized growth [58] of 1.01, a normalized growth [59] of 1.02 and a normalized growth [60] of 1.09. It also gave a normalized growth [61] of 0.99, a normalized growth [62] of 0.973 and a normalized growth [63] of 0.983. For the same compound, the normalized growth [64] was 0.975, the normalized growth [65] was 0.987 and the normalized growth [66] was 1.04. The normalized growth [67] was 0.991, the normalized growth [68] was 0.996 and the normalized growth [69] was 0.992. For the same compound, the normalized growth [70] was 0.999 and the normalized growth [71] was 0.987.
`CC(C)(C)OC(=O)NCc1n[nH]c(=S)n1-c1ccccc1` gave a normalized growth (locus YAL013W, strain DEP1, active compounds read low) of 1.03, a normalized growth (locus YBR229C, strain ROT2, active compounds read low) of 1.01 and a normalized growth [8] of 1.02. For the same compound, the normalized growth (locus YDL134C, strain PPH21, active compounds read low) was 1.01, the normalized growth (locus YDR150W, strain NUM1, active compounds read low) was 1 and the normalized growth (locus YEL061C, strain CIN8, active compounds read low) was 0.993. The normalized growth (locus YGR078C, strain PAC10, active compounds read low) was 1.01, the normalized growth (locus YGR229C, strain SMI1, active compounds read low) was 0.999 and the normalized growth [26] was 1.09. The normalized growth (locus YHR087W, strain rtc3, active compounds read low) was 1.01, the normalized growth (locus YJR043C, strain POL32, active compounds read low) was 1.04 and the normalized growth (locus YJR075W, strain HOC1, active compounds read low) was 0.995. It also gave a normalized growth (locus YLR039C, strain RIC1, active compounds read low) of 0.998, a normalized growth (locus YLR058C, strain SHM2 (second series), active compounds read low) of 1.02 and a normalized growth (locus YLR085C, strain ARP6, active compounds read low) of 1.02. It also gave a normalized growth (locus YLR262C, strain YPT6, active compounds read low) of 1.07, a normalized growth (locus YML094W, strain GIM5, active compounds read low) of 1.01 and a normalized growth (locus YMR219W, strain ESC1, active compounds read low) of 1.01. It also gave a normalized growth (locus YMR263W, strain SAP30, active compounds read low) of 1.01, a normalized growth (locus YNL153C, strain GIM3, active compounds read low) of 0.958 and a normalized growth (locus YNL298W, strain CLA4 (second series), active compounds read low) of 1.06. For the same compound, the normalized growth (locus YNL322C, strain KRE1, active compounds read low) was 0.999, the normalized growth (locus YNR030W, strain Alg12, active compounds read low) was 1.01 and the normalized growth (locus YPL055C, strain LGE1, active compounds read low) was 1.02. It also gave a normalized growth (locus YPL241C, strain CIN2, active compounds read low) of 0.994 and a normalized growth (locus YPR135W, strain CTF4, active compounds read low) of 1.12.
